Pf growth 48h = P. falciparum growth inhibition at 48 hours (one generation). P. falciparum luciferase growth in erythrocytes, 48 h. Potency, µM (doses to about 28.7 µM), for inactives: at the highest dose activity change, negative = inhibition, actives largely listed as inhibitors. 310,000 tested, 5.9% active; further: potency means the concentration at half of the fitted maximal effect; on the % scale 0 is the no-effect control and ±100 the full control effect
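Cell-based growth assay: transgenic P. falciparum expressing firefly luciferase, cultured in red cells within RPMI 1640 containing 0.5% w/v Albumax, 24 mM bicarbonate and gentamycin. A drop in luciferase activity indicates inhibition.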
Pf growth 96h = P. falciparum growth inhibition at 96 hour, primary screen for plastid delayed-death inhibitors; P. falciparum luciferase reporter growth, 96 h; Potency, µM (doses to about 28.7 µM), inactives show at the highest dose activity change, negative = inhibition, actives largely listed as inhibitors; 320,000 tested, 6.9% active; further: potency means the concentration at half of the fitted maximal effect; on the % scale 0 is the no-effect control and ±100 the full control effect
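Infected RBCs, 2% Hct / 0.05% parasitemia final; luciferase-reporter P. falciparum; cpd 96 h, 37 C, 5% CO2; luciferase detection reagent; luminescence.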
Shiga toxin inh = blocks Shiga toxin action in Vero cells | 290,000 tested, 9.2% active | Vero cells, Shiga toxin protein synthesis inhibition reporter | inhibition, % at 38.7 µM; in the data active means inhibition mostly above about 28%, no sharp cut-off; inactive means mostly below about 43%; further: 0% is about no effect
HCMV inh = inhibitors of human cytomegalovirus | 410,000 tested, 4.5% active | AID 1259415 | HFF cells, HCMV-luciferase reporter, 72 h; active compounds read low | activity change, negative = inhibition, % at 57.5 µM; in the data active means activity change below about -60%; inconclusive means no clear call, values can overlap the other calls; inactive means above about -39%; further: on the % scale 0 is the no-effect control and ±100 the full control effect
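Inhibition of viral replication was scored as loss of reporter luminescence in HFFs infected with HCMV-luciferase (MOI 1 PFU/cell) for 72 h; compounds tested at 2 doses, normalized to buffer and Salinomycin controls.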
Cycloheximide cs = affects cycloheximide protein synthesis inhibition readout, counter-screen. cell reporter, cycloheximide protein synthesis inhibition counterscreen. max response, %. 300,000 tested, 12% active. AID 2314; in the data active means max response mostly above about 13%, no sharp cut-off; inactive means mostly below about 14%; further: read at 38.3 µM for the half of the compounds with a filed dose; 0% is about no effect
HCV inh = blocks hepatitis C virus; Potency, µM (titrated, usually from 41.8 µM), for the others: top-dose activity change, negative = inhibition, hits mostly inhibitors; Huh7.5.1 HCVcc-Cre infection, luciferase reporter, 44 h; 340,000 tested, 3.4% active; AID 651820; further: potency means the concentration at half of the fitted maximal effect; on the % scale 0 is the no-effect control and ±100 the full control effect
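HCVcc-Cre virus at an moi near 0.5 was added right after compound to cells cultured 4 h from seeding (1,000 cells/well). Luciferase activity was determined 44 h later, 15 min after substrate addition at RT.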
An asterisk follows results filed as active; ? = inconclusive; nt = not tested or not shown; [ ] = dose if it differs, or a comment. Only some compounds are listed: those with a hit (about 21% of all), similar ones and a draw of the others. Unless noted, the call rests on the fitted dose curve; in most records, active means well fitted inhibition curve with a large enough effect; inconclusive means small, poorly fitted or top-dose-only effect, or another doubt; inactive means no such curve, though single readings can be large or run the other way.

SMILES	Pf growth 48h	Pf growth 96h	Shiga toxin inh	HCMV inh	Cycloheximide cs	HCV inh
Fc1ccc(NC(=S)NCc2cccnc2)cc1	-8.0%	10.3%	-2.6	-6.6	-1.1	11.0%
O=C(CN1N=C(c2ccc(Cl)cc2)CCC1=O)NCc1cccnc1	12.2%	?	-4.8	-26.3	-1.7	2.4%
COc1ccc(-c2csc(NC(=O)CSCC(=O)Nc3cc(C)on3)n2)cc1OC	?	?	nt	-16.6	nt	?
CCS(=O)(=O)c1nc(S(=O)(=O)c2ccc(Cl)cc2)c(N2CCCC2)s1	?	11.8%	-10.5	-19.9	0.7	1.3%
COc1ccc2c(Cl)c(C(N)=O)sc2c1	39.5%	nt	10.2	-3.4	19.5*	?
Cc1cc([N+](=O)[O-])ccc1NC(=O)CSc1nncn1-c1cccnc1	20.9%	12.3%	6.3	-5.3	10.6	-23.3%
CCSc1nnc(NC(=O)c2c(-c3ccccc3Cl)noc2C)s1	nt	5.86µM*	70.9	-9.9	5.4	11.5%
COC(=O)c1cn(-c2ccccc2)nc1-c1ccccc1	nt	-3.9%	-6.7	14.2	-3.1	11.2µM*
O=C(C1COc2ccccc2O1)N1CCN(c2ccc([N+](=O)[O-])cc2)CC1 (configuration not stated)	nt	nt	nt	-12.9	nt	22.4µM*
O=C(c1ccccc1Cc1ccccc1)N1CCN(S(=O)(=O)c2ccccc2F)CC1	11.7µM*	13.1µM*	nt	-35.3	nt	-15.4%
S=C(Nc1ccc2c(c1)OCO2)Nc1ccc2c(c1)OCO2	10.0%	22.6%	66.3*	?	54.5*	19.7%
COc1ccc(CN2C(=O)C(NC(=O)c3ccccc3C)(C(F)(F)F)N=C2c2ccccc2)cc1 (configuration not stated)	nt	nt	nt	-102.7*	nt	nt
Cc1cccc(C(=O)Nc2ccc3nc(SCC(=O)N4CCCC4)sc3c2)c1	nt	nt	nt	-28.4	nt	nt
COc1ccc(Nc2nn(-c3ccc(OC(F)(F)F)cc3)nc2C(C)=O)cc1	nt	nt	nt	27.1	nt	nt
Cc1nc2ccccc2c2oc(C(=O)N3CCCC(C)C3)cc12 (configuration not stated)	-3.9%	28.3%	12.8	0.2	14.8*	11.0%
CCOc1cc(/C=C/c2nc3cc(C)c(C)cc3s2)ccc1OCC(=O)N1CCOCC1	?	10.4µM*	-91.6	-20.6	4.6	-5.6%
CN(C)/C=C/C(=O)c1ccc(Oc2ccccc2)cc1	31.1%	40.9%	82.9*	-7.6	34.2*	8.0%
O=C(NCc1cccs1)Nc1cccc(Cl)c1	nt	nt	nt	18.3	nt	-13.6%
CCc1ccc(N(CC(=O)NC(C)(C)C)C(=O)CCC(=O)Nc2ccccn2)cc1	-23.0%	-9.1%	-4.7	2.5	0.4	-10.1%
O=C(c1cc2cc([N+](=O)[O-])ccc2oc1=O)N1CCN(C2CCCCC2)CC1	15.5%	0.0%	-5.9	3.8	-1.9	14.9%
C[C@H]1CN([C@@H](C)CO)S(=O)(=O)c2ccc(Br)cc2O[C@H]1CN(C)Cc1ccccc1	nt	nt	nt	11.5	nt	nt
Cc1cc(C)nc(SCC(=O)c2ccc(F)cc2F)n1	?	15.4%	nt	-3.2	20.0*	0.3%
O=Cc1cn(CCCOc2ccccc2)c2ccccc12	129.0%	7.4%	50.8*	79.5	55.0*	1.8%
COc1ccc(SC[C@H](CC(C)C)N2CCN(C)CCC2=O)cc1	57.3%	66.0%	75.0*	49.8	17.1*	-0.7%[8.37 µM]
Cc1ccccc1NC(=O)N1CCc2cc(S(=O)(=O)N3CCC(C)CC3)ccc21	nt	nt	nt	2.4	nt	nt
CCOC(=O)N1CCC(NC(=O)CCC(=O)N2CCOc3ccccc32)CC1	36.7%	?	3.7	-5.8	6.9	5.5%
Cc1cc(C)c(Nc2ncnc(N)n2)c(C)c1	?	11.1%	-7.2	34.1	-1.2	-1.5%
CCOc1ccc(NS(=O)(=O)c2cc(OCC(N)=O)c(C)cc2Cl)cc1	1.47µM*	3.7µM*	0.8	-2.4	-0.4	35.9%
O=C(CSc1nc2ccc(Nc3nc(N4CCCC4)nc(N4CCCC4)n3)cc2s1)NCc1ccco1	11.7µM*	?	-18.4	-17.1	-0.2	2.0%

Screening data deposited in PubChem BioAssay by National Center for Advancing Translational Sciences (NCATS).
